A selection: hits, their analogues and other compounds. The true share with any hit is near 4.1%.
tim10-1 inh = growth inhibitors of tim10-1 mutant yeast, primary screen, luminescence, uHTS; 330,000 tested, 2.2% active; AID 463190, 2010; S. cerevisiae tim10-1 ts strain growth, BacTiter-Glo, 24 h; inhibition, % at 20 µM;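 active means inhibition of at least 40%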;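 further: mutant grown at 25 °C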
tim23-1 inh = growth inhibitors of tim23-1 mutant yeast, primary screen, luminescence, uHTS; S. cerevisiae tim23-1 growth, BacTiter-Glo luminescence, 24 h; inhibition, % at 20 µM; 330,000 tested, 1.3% active;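 active means growth inhibition of the mutant yeast at or above 50%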;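 further: temperature-sensitive mutant grown at 25 °C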
NLRP3 yeast inh = NALP3 inflammasome inhibitors in reconstituted yeast, primary screen, luminescence, uHTS; Yeast reconstituted NLRP3/ASC/caspase-1, beta-gal luminescence, 24 h; inhibition, % at 10 µM; 330,000 tested, 0.39% active; AID 2825, 2010;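 active means inhibition of 50% or more; inactive means inhibition below 50%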
TIM10 inh = growth inhibitors of isogenic TIM10 control yeast, primary screen, counter-screen for tim10-1 yeast inhibitor project, luminescence, uHTS | S. cerevisiae TIM10 strain growth, BacTiter-Glo luminescence, 24 h | 330,000 tested, 1.4% active | inhibition, % at 10 µM;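 active means inhibition of 40% or more at the single tested concentration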;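 further: wild-type TIM10 isogenic control strain grown at permissive 25 °C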
NALP1 inh = NALP1 inflammasome inhibitors in reconstituted yeast, colorimetric, S. cerevisiae, triplicate retest. S. cerevisiae NALP1/ASC/caspase-1 growth, X-gal OD620, 72 h. inhibition, % at 10 µM. 280,000 tested, 0.61% active. AID 2071, 2009; in the data active means inhibition mostly above about 24%, no sharp cut-off; inactive means mostly below about 32%
PfHsp90 set2 = growth inhibition of PfHsp90-expressing yeast, primary screen, antimalarial PfHsp90 inhibitor project, S. cerevisiae, BacTiter-Glo luminescence, single point, set 2; inhibition, % at 9.4 µM; BacTiter-Glo ATP, 48 h; yeast lacking PDR1 and PDR3 efflux regulators; 310,000 tested, 0.32% active; AID 504621, 2011;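 active means every replicate shows inhibition above about 80%, whatever the replicate mean, limit read from the data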
NALP3 yeast conf = NALP3 inhibitors retested in yeast, confirmation, luminescence, single concentration | shares compounds with NLRP3 yeast inh | yeast expressing human NALP3 | inhibition, % at 10 µM | 1,300 tested, 81% active; in the data active means inhibition above about 48%
Casp1 ASC ctr = CASP1-PYCARD signaling inhibition in yeast, confirmatory test, counterassay for NLRP3 inhibitor program, one-dose; shares compounds with NLRP3 yeast inh; yeast expressing Caspase-1-ASC, luminescence counter screen; inhibition, % at 10 µM; 1,000 tested, 66% active
NALP3 yeast rt = NALP3 inhibitors in yeast, repeat test, confirmation, luminescence, single concentration, retest. shares compounds with NLRP3 yeast inh. yeast expressing human NALP3, luminescence read-out. inhibition, % at 10 µM. 1,000 tested, 53% active
tim10-1 conf = growth inhibitors of tim10-1 mutant yeast, confirmation, single concentration, luminescence, S. cerevisiae | S. cerevisiae tim10-1 ts strain growth, BacTiter-Glo, 24 h | shares compounds with tim10-1 inh | 7,400 tested, 56% active | AID 463213, 2010 | inhibition, % at 20 µM;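 active means inhibition of yeast growth at or above a set limit in either of two repeat tests at 20 µM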;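 further: tim10-1 mutant grown at permissive 25 °C to find synthetic lethal compounds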
Hits are given with their value; - = inactive; . = no result shown. Unless noted, no stated cut-off is given here; in the data, active means inhibition above about 50%; inactive means the rest.

SMILES	tim10-1 inh	tim23-1 inh	NLRP3 yeast inh	TIM10 inh	NALP1 inh	PfHsp90 set2	NALP3 yeast conf	Casp1 ASC ctr	NALP3 yeast rt	tim10-1 conf
O=C(C1CCN(S(=O)(=O)c2cccc3nsnc23)CC1)N1CCn2c1nc1ccccc12	41.8	-	73.9	-	-	-	75.0	66.3	75.0	-
Cc1ccc(S(=O)(=O)NCC(=O)OCC(=O)Nc2cccc(S(=O)(=O)N3CCOCC3)c2)cc1	-	-	-	-	.	-	.	.	.	.
CCN1CCN(C(=O)c2ccc(-c3nc4ccccc4s3)s2)CC1	-	-	-	-	-	-	.	.	.	.
Nc1nc(-c2ccccc2)c(-c2ccc([N+](=O)[O-])cc2)s1	46.4	-	95.0	-	-	-	97.8	97.6	94.7	-
C/C(CCC12CC3CC(CC(C3)C1)C2)=N\NC(N)=S	57.8	-	58.0	-	-	-	50.2	69.9	-	-
O=C(N/C(=C\c1ccc([N+](=O)[O-])cc1)C(=O)N1CCCCC1)c1ccccc1	-	-	-	-	-	-	.	.	.	.
CCOC(=O)C1=C(C)N(C)C(=S)NC1c1ccccc1Cl (stereo not drawn)	-	-	-	-	-	-	.	.	.	.
COC(=O)C(=Cc1ccccc1[N+](=O)[O-])C(=O)OC	43.5	-	51.3	-	-	-	62.9	-	-	-
C=C1/C(=C\C=C2/CCC[C@]3(C)[C@@H]([C@H](C)CCCC(C)(C)O)CC[C@@H]23)C[C@@H](O)C[C@@H]1O	47.8	-	56.8	-	-	.	57.8	54.9	-	-
CCc1noc(C)c1C(=O)Nc1nc(-c2ccccc2)c(C(C)=O)s1	-	-	-	-	.	-	.	.	.	.
N#C/C(=N/Nc1ccc(OC(F)(F)F)cc1)C(N)=S	47.5	-	85.8	-	-	-	96.8	.	.	56.5
COCCCNC(=S)NNC(=O)c1cc(C2CC2)nc2ccccc12	-	-	-	-	-	-	.	.	.	.
Cc1ccc(C(=O)c2no[n+]([O-])c2C(=O)c2ccc(C)cc2)cc1	43.7	-	58.9	-	-	128.1	62.6	71.7	51.8	60.0
COc1ccc(NC(=O)Nc2cccc3ccccc23)cc1S(N)(=O)=O	-	-	-	-	-	-	.	.	.	.
CC(C)COc1ccc(CSCCNC(=S)Nc2ccccc2)cc1	-	-	53.2	-	-	-	80.4	58.0	-	.
CC1CCN(S(=O)(=O)c2cn(CC(=O)N3CCN(c4cccc(C(F)(F)F)c4)CC3)cn2)CC1	-	-	-	-	-	-	.	.	.	.
COCCNC(=O)C(c1ccc(C)cc1)N(Cc1ccco1)C(=O)CCC(=O)Nc1ccccn1 (stereo not drawn)	-	-	-	-	-	-	.	.	.	.
O=S(=O)(c1ccc(Cl)cc1Cl)n1ccc2cccnc21	-	-	72.9	-	-	-	67.1	65.5	-	.
Cn1c(=O)c(C(=O)NNC(=O)c2ccccc2Cl)c(O)c2ccccc21	-	-	65.9	-	-	-	80.2	53.5	61.4	.
CCCOc1ccc(C(=O)NNC(=S)NC(=O)c2cccs2)cc1	47.9	-	55.5	-	-	-	76.8	-	54.7	-
Cc1ccccc1Cn1c(NC2CCCC2)nc2c1c(=O)[nH]c(=O)n2C	-	-	-	-	.	-	.	.	.	.
S=C(Nc1ccc(Cl)c(Cl)c1)NC1CCCCC1	-	-	52.6	-	-	.	59.2	85.2	68.5	.
